Screens (PubChem)
Compounds with a hit are over-represented: about 1.5% of the library has one in this group of screens.
Bcl-xL primary – inhibitors of human Bcl-xL; inhibition, % at 10.9 µM; GST-Bcl-xL / FITC-Bim BH3 peptide fluorescence polarization; hit rate 0.7% among 320,000; AID 2129;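 active means inhibition above the mean of all tested compounds plus 3 SD, cutoff set per campaign, cut at about 30% in these data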;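 further: 0% = DMSO wells and 100% = unlabeled Bim-BH3 peptide competitor; inhibitors lower millipolarization by displacing the labeled peptide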
EBV gp42 block – inhibitors of Epstein-Barr virus glycoprotein 42; Fluorescence polarization binding assay, mP read-out; inhibition, % (tested at 21.74 µM); hit rate 0.42% among 220,000; in the data active means inhibition above about 50%
MEX-5 binding – C. elegans MEX-5 TCR-2 RNA binding activity | MEX-5/FITC-TCR2 RNA binding, fluorescence polarization; hits give low values | activity score (negative = inhibition of binding), % at 10 µM | Q9XUB2 | hit rate 0.38% among 300,000;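 active means inhibition past about -25% in most replicates, and total fluorescence under double the plate's negative control median, limit read from the data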;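 further: 0% = DMSO and -100% = 5 µM competing unlabeled TCR2 RNA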
GLD-1 TGE inh – GLD-1-TGE RNA interaction inhibition (C. elegans); Q17339; purified GLD-1 + fluorescein TGE RNA, fluorescence polarization; inhibition, % at 5.96 µM; hit rate 0.44% among 320,000;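 active means percent inhibition above a per-plate cutoff, the plate mean of test compounds plus 3 SD, cut at about 30% in these data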;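 further: 0% = DMSO wells with GLD-1 and probe and 100% = wells lacking GLD-1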
MCL1-BIM inh – disrupts human MCL1 binding to BIM-BH3 peptide. GST-MCL1 / FITC-Bim-BH3 fluorescence polarization. inhibition, % at 10.9 µM. hit rate 0.68% among 320,000. AID 2057;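 active means inhibition above the mean inhibition of all tested compounds plus 3 SD, set per campaign, cut at about 40% in these data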;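 further: 0% = DMSO wells and 100% = unlabeled Bim-BH3 peptide control; higher means more loss of mP so more displacement of Bim peptide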
E coli Lon inh – E. coli protease La inhibition; inhibition, % at 7.94 µM; AID 602123; purified E. coli Lon protease, fluorescence polarization; hit rate 0.42% among 360,000; P0A9M0; in the data active means inhibition above about 13%, passing the limit was not always enough;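 further: 0% = enzyme with probe and DMSO and 100% = no enzyme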
* = called active by the depositor; ? = inconclusive; nt = no result shown; + = active, no number.

SMILES	Bcl-xL primary	EBV gp42 block	MEX-5 binding	GLD-1 TGE inh	MCL1-BIM inh	E coli Lon inh
Cc1csc(SCC(=O)Nc2ccccn2)n1	3	-16	1	-4	4	-11
CCn1c2ccc(Cl)cc2c2nc3ccccc3nc21	3	-2	0	12	-9	nt
CCOc1ccc2nc(S(=O)(=O)NC(=O)C3(C)CCN3C(=O)CCc3cccs3)sc2c1 (stereo unspecified)	nt	nt	nt	nt	nt	-8
COc1ccc([N+](=O)[O-])cc1NC(=S)NC(C)=O	3	-8	-1	-5	0	1
CCOc1ccc2nc(N3C(=O)/C(=C/c4ccc(Cl)cc4)NC3=S)sc2c1	nt	64*	-4	nt	nt	-7
CN(C)[C@@H]1C(=O)C(C(=O)NCN2CCCC2)=C(O)[C@@]2(O)C(=O)C3=C(O)c4c(O)cccc4[C@@](C)(O)C3CC12 (stereo partly specified)	nt	71*	nt	nt	nt	nt
OC[C@@H]1CN(Cc2ccc(Cl)cc2)C[C@H](n2cnc3c(N4CCN(c5ccccc5)CC4)ncnc32)O1	nt	nt	nt	nt	nt	-20
CCCN1C(=O)/C(=C\C=C2\N(CC)c3ccccc3C2(C)C)SC1=S	nt	+	1	nt	nt	-139
Oc1ccc(-c2nc(-c3ccc(O)c(O)c3)cs2)cc1	18	0	-68*	-2	24	9
Cc1ccc(NS(=O)(=O)c2cc3c4c(cccc4c2)C(=O)NC3=O)cc1	3	-6	-4	3	2	10
CCN(CC)c1ccc(/C=C/c2cccc[n+]2C)c(OC)c1	-13	nt	?	42*	-50	-267
O=[N+]([O-])c1c(NCCCO)cc(Sc2nc3ccccc3s2)c2nonc12	44*	12	-9	11	60*	-12
O=C(O)C1CN(c2ncccc2[N+](=O)[O-])C1	1	0	0	9	-2	8
Cc1oc2c(CN3CCC(C)CC3)c(O)ccc2c(=O)c1-c1ccccc1	34*	nt	-1	14	6	-4
CCOC(=O)Cn1c2ccc(OC)cc2c2nc3ccccc3nc21	1	64*	-102*	4	8	-8
Cc1cc(C)n2nc(SCc3cccc(F)c3)nc2n1	1	nt	-2	-4	1	-3
Cc1cc(Br)ccc1NC(=O)CN(C)C(=O)c1cc(S(=O)(=O)N(C)C)ccc1N1CCCC1	0	nt	1	-5	1	-9
Nc1c(S(=O)(=O)O)cc(NC(=O)c2ccccc2)c2c1C(=O)c1ccccc1C2=O	72*	nt	-1	68*	109*	16
CC(C)(CO)Nc1nc(Cl)nc(NC2CCCCC2)n1	3	11	-1	-2	4	1
CC1(OC(=O)CCc2ccccc2)C(=O)C=C2C=C(C3CC3)OC=C2C1=O (stereo unspecified)	39*	nt	-19	33*	45*	nt
O=C(COC(=O)COc1ccc(Br)cc1)NC1CCS(=O)(=O)C1 (stereo unspecified)	nt	nt	nt	nt	nt	-16
CCOC(=O)C1=C(C)OC(N)=C(C#N)C1c1ccc(C)s1 (stereo unspecified)	31*	3	-2	22	30	5
COc1ccc(-c2cc3c(=O)n(CC(=O)Nc4ccc(C(C)=O)cc4)ncn3n2)cc1	73*	nt	-3	7	-4	7
CCCOc1ccc(-c2nn(-c3ccccc3)cc2/C=C2\SC(=S)N(C3CCS(=O)(=O)C3)C2=O)cc1 (stereo unspecified)	-3	69*	-1	2	-6	-4
O=S(=O)(Nc1cc2nc3ccccc3nc2n1Cc1ccccc1)c1ccc(Cl)cc1	30	121*	1	40*	18	-104
SMILES	Bcl-xL primary	EBV gp42 block	MEX-5 binding	GLD-1 TGE inh	MCL1-BIM inh	E coli Lon inh
Cc1ccccc1C(=O)OCn1nnc2ccccc2c1=O	1	3	0	4	3	1
CCN1CCN(Cc2ccc(NC(=O)c3ccc(C)c(NC(=O)c4ccno4)c3)cc2C(F)(F)F)CC1	4	-22	3	-3	3	4
COc1cc(OC)c2c(O)c3c(c(-c4c5c(c(O)c6c(OC)cc(OC)cc46)CO[C@@H](C)[C@H]5O)c2c1)[C@H](O)[C@H](C)OC3	24	13	?	27	56*	-19
Oc1ccccc1C=Nc1cccc2ccccc12	12	nt	1	5	10	2
O=C1c2sc3nc4n(c(=O)c3c2CCC1Br)CCCCC4 (stereo unspecified)	30*	2	0	1	36	-3
COc1cc(OC)cc(-c2c(Sc3ccccc3)c3cc(-c4ccc5c(c4)OCCO5)ccc3n2C)c1	nt	nt	nt	nt	nt	-3
O=S(=O)([N-]c1nc2ccccc2nc1-[n+]1ccccc1)c1ccccc1	0	-18	1	0	-3	12
COCCNC(=O)C1(C)Cc2c(-c3ccc4c(c3)OCO4)ccnc2O1 (stereo unspecified)	nt	nt	nt	nt	nt	-2
O=C(COC(=O)CC1CCCCC1)Nc1c(Cl)cccc1Cl	-5	nt	nt	0	-5	-5
COc1cccc(C2/C(=C(\O)c3ccc4c(c3)OCCO4)C(=O)C(=O)N2CCCN2CCOCC2)c1OC (stereo unspecified)	8	nt	1	9	1	-2
CCOC(=O)c1c(-c2ccccc2)csc1NC(=O)/C(C#N)=C/c1ccc(OC)c(OC)c1	-7	-29	-43*	-9	-11	-5
O=C(CN1CCCc2ccccc21)NCc1ccc2c(c1)OCO2	47*	-10	-1	-51	52*	-73
Cn1ccc(-c2ccccc2)n1	5	-4	-1	4	5	-4
CN1C(=O)NC(c2ccc(Cl)cc2)C2=C1CC(C)(C)CC2=O (stereo unspecified)	4	nt	2	0	8	-5
CC1CCCN(C(=O)c2ccc(S(=O)(=O)Nc3ccccc3Cl)cc2)C1 (stereo unspecified)	36*	nt	-1	1	1	-10
CCN(CC)c1ccc(/C=N/NC(=O)c2cccc(S(=O)(=O)Nc3ccccc3OC)c2)c(O)c1	-10	-87	-31*	-31	-19	-53
CN1OC[C@@H]2CN(Cc3ccc4c(c3)OCO4)[C@H](c3ccc(N4CCCCC4)cc3)C[C@@H]21	nt	nt	nt	nt	nt	-11
Cc1ccc(S(=O)(=O)CC(=O)Nc2cc(C)on2)cc1	-2	nt	1	8	-1	-5
CCCCCC(=O)N1C[C@@H](O)[C@H](n2cc(-c3ccc(F)cc3)nn2)C[C@@H]1c1ccccc1	nt	nt	nt	nt	nt	-3
Cc1cccc(NC(=O)CSc2nc(=O)n(CCN3CCOCC3)c3c2CCCC3)c1C	1	nt	0	3	5	-1
